Results filed as inconclusive are left out. Calls of active or inactive are those of the source. Calls come from the whole dose curve; as a rule, active = well fitted inhibition curve with a large enough effect; inconclusive = small, poorly fitted or top-dose-only effect, or effect the other way; inactive = flat fitted curve, though single readings scatter.

The nature of this assay: qHTS Assay Multiplex Screening to Identify Dual Action Probes in a Cell Model of Huntington: Cytoprotection (Protease relase). The note with it: PC12 HttQ103 cells, Cytotox-Glo protease release, 40 h; series mostly up to 46.1 µM; activity change, negative = inhibition: at the top concentration. From the text:
NIH Chemical Genomics Center [NCGC]
NIH Molecular Libraries Probe Production centers Network [MLPCN]
Assay Submitter (PI): Wei Zheng
Huntington's disease is a neurodegenerative disorder caused by a trinucleotide repeat expansion in Exon 1 of the Huntingtin gene. The CAG trinucleotide encodes glutamine and polyglutamine expansions cause cell death in selective areas of the brain. Huntington polyglutamine repeats have the tendency to form aggregates which are observable in later stages of the disease. The exact nature of the aggregates, whether toxic, protective, or insignificant, is unclear.
A stable PC12 cell line containing a gene fusion of Exon 1 of the Huntingtin gene linked to GFP under the control of the inducible ecdysone promoter were used as the cell-based model of Huntington Disease for high throughput screening. Exon 1 of the Huntingtin gene contained an expansion of 103 polyglutamines (Q103) which, when expressed, caused cell death and distinct, bright GFP aggregates. The amount of cell death and the size and intensity of GFP aggregates increased over time and induction level. In the primary screen, cell death were quantified with a measurement of ATP content in the cells. A maximal 40-50% of cell death was observed when the Huntington gene was induced in this cell line.
We optimized this assay in a homogeneous 1536 well format. A quantitative high throughput screen (qHTS) was conducted on the PC12 cells which were induced to express the toxic fusion construct. Small molecules which prevented cell death were considered hits, and were further studied. The present assay is an alternate assay for cytoprotection using Promega's Cytotox-Glo reagent.
PC12 cells stably containing a construct with an ecdysone inducible promoter expressing GFP fused to the exon 1 of HTTQ103 (Huntington protein which containing a 103 ployglutamine expansion) were used.
NCGC Assay Protocol Summary:
Sequence, Parameter, Description
1, Reagent, 5 uL 1500 cells/well 1536 TC treated White clear bottom plate
2, Compound, 23 nL Tebufenozide inducer (100 nM final) to all columns
3, Compound, 23 nL 40 uM to 0.5 nM Libraries
5, Reagent, 2 ul Promega's Cytotox-Glo assay reagent
6, Detector, 4 sec integration with a Viewlux Luminescent
Media consisted of phenol red free DMEM + 5% equine serum (Hyclone # SH30072.03 ), 5% supplemented Bovine Calf Serum (Hyclone # SH30074.03 ), 1x pen/strep, no G418
(In general: In qHTS, concentration-response curves come from the screen itself.)
For the compound `CCC(C)C(=O)OC1C(O)C2C(CN3CC(C)CCC3[C@]2(C)O)C2C[C@]34O[C@@]5(O)C(OC(=O)C(C)(O)CC)CCC3(C)C5C(OC(C)=O)C(OC(C)=O)C4[C@@]21O` (some centres not stated), the “activity change, negative = inhibition” value is 13.4% (inactive).
In the case of `NC(=O)c1sc2nc3c(c(-c4cccs4)c2c1N)CCCC3`, the “activity change, negative = inhibition” value is -20.3% (inactive).
Consider `Oc1cc(Cl)ccc1Oc1ccc(Cl)cc1Cl`, for which the “activity change, negative = inhibition” value is -6.35% (inactive).
As for `O=C1C=C2C=C[C@H]3C[C@@]2(O1)[C@H]1CCCCN31`, the Potency is 794 nM (active).
On to `C[C@@]1(CO)[C@H](O)CC[C@@]2(C)[C@H]1CC[C@H]1C[C@@H]3C[C@@]12CC[C@]3(O)CO`, for which the “activity change, negative = inhibition” value is 8.07% (inactive).
Still for that read-out and setting: under `C[C@H]1CC[C@@]2(NC1)O[C@@H]1C[C@H]3[C@@H]4CC=C5C[C@@H](O)CC[C@]5(C)[C@@H]4CC[C@]3(C)[C@@H]1[C@@H]2C` stands 15% (inactive); under `CC[C@]1(C2=NCCN2)Cc2ccccc2O1`, 6.43% (inactive).

(Values after PubChem BioAssay AID2669 (National Center for Advancing Translational Sciences (NCATS), 2010).)
